A selection: hits, their analogues and other compounds. The true share with any hit is near 10%.
Luciferase inh – blocks purified firefly luciferase enzyme activity; purified P. pyralis luciferase, luminescence, biochemical; Potency, µM (series often up to 115 µM), usual class: inhibitors; P08659; 2.5% of 76,000 active; AID 1347043; note: nearly all actives have a fitted effect of over 65% in size
Target sequence (P08659 whole entry, looked up): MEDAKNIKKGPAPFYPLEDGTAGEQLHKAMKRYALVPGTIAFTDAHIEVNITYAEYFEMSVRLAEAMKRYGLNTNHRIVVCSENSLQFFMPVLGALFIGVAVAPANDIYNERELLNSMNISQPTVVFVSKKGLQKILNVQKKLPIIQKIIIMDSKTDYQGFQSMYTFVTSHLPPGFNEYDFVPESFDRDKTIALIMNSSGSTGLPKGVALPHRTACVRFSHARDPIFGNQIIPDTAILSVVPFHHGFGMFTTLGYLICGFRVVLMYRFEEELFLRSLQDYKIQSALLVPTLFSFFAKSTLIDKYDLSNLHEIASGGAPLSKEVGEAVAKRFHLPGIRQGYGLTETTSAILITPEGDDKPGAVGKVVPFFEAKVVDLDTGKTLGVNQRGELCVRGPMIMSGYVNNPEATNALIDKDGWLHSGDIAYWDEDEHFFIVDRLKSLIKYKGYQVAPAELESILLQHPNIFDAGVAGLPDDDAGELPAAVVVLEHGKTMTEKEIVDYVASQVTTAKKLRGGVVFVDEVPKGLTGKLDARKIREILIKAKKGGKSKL
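Luminescence read by CCD imager after adding enzyme (10nM final) to wells holding compound, titrated in qHTS. Substrates 10uM each D-luciferin and ATP; buffer 50mM Tris acetate pH 7.5, 10mM Mg acetate, Tween-20, BSA.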
NIH3T3 tox – cytotoxic compounds in NIH 3T3 cells. NIH 3T3 viability, CellTiter-Glo ATP luminescence, 48-72 h. Potency, µM (doses to about 96.7 µM), most hits filed as inhibitors. 4.3% of 94,000 active; note: nearly all actives have a fitted effect of over 55% in size
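Cells were seeded at 400 per well, treated with pin-transferred compound, and kept 48 or 72 hr at 37 °C before CellTiter-Glo addition and luminescence imaging of cellular ATP.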
HEK cytotox – kills HEK 293 cells | HEK 293 viability, ATP luminescence (CellTiter-Glo), 48-72 h | Potency, µM (top dose mostly 115 µM), most hits filed as inhibitors | 6.6% of 94,000 active | AID 1345083; note: nearly all actives have a fitted effect of over 60% in size
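qHTS cytotoxicity; HEK 293, 250 cells/well; compound pinned; 48 or 72 hr, 37 degree Celsius, 5% CO2, 95% humidity; CellTiter-Glo, 10 min RT; luminescence (ATP).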
NPR1 antag – blocks ANP-stimulated signaling of human Npr1 receptor; HEK293 hNpr1 GloSensor cGMP, ANP-stimulated luminescence; Potency, µM (series often up to 46.3 µM), usual class: inhibitors; 1.6% of 76,000 active; AID 1347048; calls by dose curve; note: nearly all actives have a fitted effect of over 60% in size
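Compound pre-incubated 30 min at room temperature on GloSensor-loaded HEK293 cells stably carrying hNpr1 and the pGS-40F cGMP biosensor. Stimulation uses hNppA at 0.1 nM final; luminescence is taken at baseline and 20 min post-agonist.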
GPT2 inh – GPT2 alanine aminotransferase inhibition | Q8TD30 | Recombinant GPT2, coupled pyruvate oxidase/HRP Amplex Red fluorescence | Potency, µM (series often up to 57.7 µM), usual class: inhibitors | 0.25% of 100,000 active | AID 1671188; note: nearly all actives have a fitted effect of over 60% in size
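Recombinant GPT2 (10ng/uL) with 250uM a-KG and 2mM L-alanine, 30 min at room temperature, in HEPES pH 7.5 buffer. Pyruvate detected by pyruvate oxidase/HRP/Amplex Red fluorescence after 30 min in the dark; AOA (50uM) as positive control.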
Of the large screens only hits and unclear results are named; the others gave an inactive call. Unless noted, calls come from the whole dose curve; as a rule, active = well fitted curve in the direction sought with a large enough effect; inconclusive = small, poorly fitted or top-dose-only effect, or another doubt; inactive = no such curve, though single readings can be large; an effect the other way counts as inactive or inconclusive.

COc1ccc(-c2noc(Nc3cc(C)ccc3OC)n2)cc1	Luciferase inh 17.8µM, NIH3T3 tox inconclusive, HEK cytotox inconclusive
O=C(O)C1CCc2sc(C(=O)N3CCCCCC3)cc2C1 (centres undefined)	Luciferase inh 16µM, NIH3T3 tox inconclusive
CC(C)C[C@@H]1N[C@H](C(=O)NCC2CC2)Cc2cn(Cc3ccccn3)c3cccc1c23	NIH3T3 tox 39.8µM, HEK cytotox 44.7µM
CCNC(=O)Nc1ccc2c(c1)CN(Cc1ccc(Cl)cc1)C(=O)C(C)O2 (centres undefined)	NIH3T3 tox inconclusive, HEK cytotox inconclusive
O=C(NCC1CC1)C1CCCN1c1nccc(Nc2ccccc2F)n1 (centres undefined)	HEK cytotox inconclusive (no result: Luciferase inh, NPR1 antag)
O=C(CN1CCOCC1)N1CCNc2cnc(Nc3ccc(-n4ccnc4)cc3)nc2C1	NIH3T3 tox 40µM
O=C(Nc1ccc(Cl)cc1Cl)c1ccn2cncc2c1	HEK cytotox inconclusive
COCCNc1cc(-c2ccnc(SC)n2)c2cc[nH]c2n1	NIH3T3 tox inconclusive, HEK cytotox inconclusive
CC1=C[C@@H](CNS(C)(=O)=O)[C@H](C(C)C)C[C@H]1Cc1nnc(-c2ccccc2F)o1	NIH3T3 tox inconclusive, HEK cytotox inconclusive
Cc1noc(-c2ccc(OC3CN(C(=O)NC4CCCCC4)C3)cc2)n1	NIH3T3 tox inconclusive, HEK cytotox 39.8µM, NPR1 antag inconclusive
COCCNC(=O)C1CCCCN1Cc1ccc(-c2cccs2)cc1 (centres undefined)	NIH3T3 tox inconclusive, HEK cytotox 40µM (no result: Luciferase inh, NPR1 antag)
O=C(Nc1ccc(Cl)cc1)c1nc2c(o1)CCN(Cc1cccc(O)c1)CC2	Luciferase inh 25.1µM, NIH3T3 tox inconclusive, HEK cytotox 31.6µM, NPR1 antag 2µM
Cc1noc(C)c1-c1cc2c(c(-c3cccc(OC(C)C)c3)c1)C(=O)N(C)C2	NIH3T3 tox inconclusive, HEK cytotox inconclusive, NPR1 antag 1.8µM
Cc1nn(-c2ccccc2)c2c1C(C1CC1)N(C1CN(C(=O)c3ccccc3Cl)C1)C2=O (centres undefined)	NIH3T3 tox 12.6µM, HEK cytotox inconclusive (no result: Luciferase inh, NPR1 antag, GPT2 inh)
COc1ccc(OC)c(C(C)NCc2cn[nH]c2-c2ccc(F)cc2)c1 (centres undefined)	HEK cytotox inconclusive
CSCC(=O)N[C@H]1CCN2C(=O)c3cc(-c4ccc5c(c4)OCO5)ccc3NC(=O)[C@H]12	Luciferase inh inconclusive, NIH3T3 tox inconclusive
CCC1Oc2ccc(NC(=O)C(CC)c3ccccc3)cc2CN(Cc2ccc(OC)cc2)C1=O (centres undefined)	NIH3T3 tox inconclusive, GPT2 inh inconclusive
COCC1CN(C)CC12CCN(C(=O)c1cc3ccccc3[nH]1)CC2 (centres undefined)	Luciferase inh inconclusive, HEK cytotox 89.1µM
O=C(Nc1ccccc1)N1CCC(C(=O)N2CCC(c3nc4ncccc4[nH]3)CC2)C1 (centres undefined)	GPT2 inh inconclusive (no result: Luciferase inh, NPR1 antag)
O=C1[C@@H]2C[C@@H](CN2C2CCC2)Oc2ccccc2N1Cc1ccc(OC(F)(F)F)cc1	NIH3T3 tox 39.8µM, HEK cytotox 70.8µM
Cc1nn(-c2ccccc2)c2c1C(C1CC1)N(CC1CN(C(=O)C3CCCC3)C1)C2=O (centres undefined)	NIH3T3 tox 44.7µM, HEK cytotox inconclusive (no result: Luciferase inh, NPR1 antag, GPT2 inh)
CN(C(=O)c1cccc(Cl)c1)C1CCCc2ccccc21 (centres undefined)	NIH3T3 tox inconclusive, HEK cytotox 70.8µM
Cc1ccc(NC(=O)c2ccc3c(c2)N(S(C)(=O)=O)CC3)cc1	Luciferase inh 1.26µM, HEK cytotox inconclusive, NPR1 antag inconclusive
CC1CCCN1C(=O)c1cn2cc(-c3cccc(Cl)c3)n(CC3CC3)c(=O)c2n1 (centres undefined)	NIH3T3 tox 25.1µM, HEK cytotox inconclusive
O=C(NC1CCCN(c2cc(-c3ccc(F)cc3)[nH]n2)C1)c1c[nH]c2ccccc12 (centres undefined)	Luciferase inh 22µM, NIH3T3 tox inconclusive, HEK cytotox inconclusive
Cc1nn(-c2ccccc2)c2c1C(C)N(C1CCN(C(=O)c3ccc(Cl)nc3)CC1)C2=O (centres undefined)	NIH3T3 tox 35µM, HEK cytotox inconclusive (no result: Luciferase inh, NPR1 antag, GPT2 inh)
O=C(O)c1ccc(-c2nc3ncccc3[nH]2)cc1	none
Cc1ccc(Nc2ccnc(N3CCC(C(=O)NCc4cccs4)CC3)n2)cc1	NIH3T3 tox 22µM, HEK cytotox 18µM (no result: Luciferase inh, NPR1 antag)
O[C@@H]1C[C@@H](c2nc(-c3ccc(F)cc3)no2)N(CC2CCCCC2)C1	Luciferase inh inconclusive
COc1ccc(C(=O)N2CCCn3nc(C)c(-c4ccccc4C(C)C)c32)cn1	NIH3T3 tox inconclusive
Cc1ccc(C)c(-c2cc3c(=O)n(CCNC(=O)c4ccccc4Cl)ccn3n2)c1	NIH3T3 tox 35.5µM, HEK cytotox 44.7µM
CCN(Cc1cccnc1)C(=O)c1cc(-c2cnn(CC)c2)nc2cc(C)ccc12	Luciferase inh inconclusive, NIH3T3 tox 6.31µM
O=C(NCc1cccc(C(F)(F)F)c1)C1CCCN(Cc2cccc(-c3cccs3)c2)C1 (centres undefined)	NIH3T3 tox 7.94µM, HEK cytotox inconclusive (no result: Luciferase inh, NPR1 antag, GPT2 inh)
NC(=O)[C@@H]1CN(C2CCSCC2)C[C@H]1COc1ccccc1	none
COc1ccc(S(=O)(=O)N2CCc3c(C(=O)NCCc4cccs4)cccc32)cc1	HEK cytotox 25µM, NPR1 antag inconclusive
CC1(c2ccccc2)N(Cc2ccccc2C#N)C(=O)OC12CCN(Cc1ccccc1F)CC2 (centres undefined)	NIH3T3 tox inconclusive, HEK cytotox inconclusive
CCOc1cc(=O)n2c(c1C(=O)Nc1ccc3c(c1)OCO3)CCCC2	Luciferase inh 40µM, NIH3T3 tox inconclusive, HEK cytotox inconclusive
CN(Cc1cccc(CCN)c1)Cc1cccc2ncccc12	NIH3T3 tox inconclusive, HEK cytotox 44.7µM
COc1ccc(-c2nn(-c3ccccc3C)cc2CN2CCCN(C)CC2)cc1F	NIH3T3 tox inconclusive, HEK cytotox inconclusive
COc1ccccc1C(=O)N1CCC2(CC1)CN[S+](=O)([O-])c1cccnc1O2	none (no result: Luciferase inh, NPR1 antag)
O=C(Nc1cccc(C(F)(F)F)c1)O[C@@H]1CO[C@H]2[C@@H]1OC[C@@H]2NS(=O)(=O)c1cccs1	NIH3T3 tox inconclusive, HEK cytotox inconclusive
Cn1cc(CN2CCNc3cc(Nc4cccnc4)ncc3C2)cn1	NIH3T3 tox inconclusive, HEK cytotox inconclusive
O=C(Nc1ccccc1)Nc1ccc([C@@H](O)[C@H]2COCC(=O)N2Cc2ccc(F)cc2)cc1	Luciferase inh inconclusive, NIH3T3 tox inconclusive, HEK cytotox 79.4µM
O=C(NCC(F)F)C1CCCN(Cc2cccc(-c3cccs3)c2)C1 (centres undefined)	NIH3T3 tox inconclusive, HEK cytotox 89.1µM (no result: Luciferase inh, NPR1 antag)
O=C(c1cccc(Cl)c1)N1CCC(n2cc(-c3nc(-c4ccccc4)no3)nn2)C1 (centres undefined)	Luciferase inh inconclusive, NIH3T3 tox inconclusive, HEK cytotox 39.8µM
CCC(=O)N1Cc2ccccc2CC2(CCCN2Cc2ccccn2)C1 (centres undefined)	none (no result: Luciferase inh, NPR1 antag)
CCCCNC(=O)c1cccc2c1CCN2S(=O)(=O)c1ccc(C)cc1	NIH3T3 tox inconclusive, HEK cytotox 18µM, NPR1 antag inconclusive

High-throughput results deposited in PubChem by National Center for Advancing Translational Sciences (NCATS).
